Values joined by “and” are separate entries in the source; they are usually repeats but may differ in a detail not shown here. Identical values can stand only once. Results filed as inconclusive are left out. Unmarked numbers belong to inactive results. Active and inactive are the calls of the source. Calls come from the whole dose curve; as a rule, active = well fitted curve in the direction sought with a large enough effect; inconclusive = small, poorly fitted or top-dose-only effect, or another doubt; inactive = no such curve, though single readings can be large; an effect the other way counts as inactive or inconclusive.

For assay [1], the target named is Cellular tumor antigen p53 (Homo sapiens) (UniProt P04637). Briefly: Primary qHTS for small molecule compounds that upregulate eGFP-tagged delta133p53alpha (in N-terminal) cells. (AID 2060322).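 For activation: cells pre-induced with doxycycline then dosed without doxycycline; series mostly up to about 56 µM; 0% = DMSO vehicle and 100% = reference activator.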 Note: nearly all actives have a fitted effect of over 75% in size. Note: potency is the fitted concentration of half-maximal effect. Conditions: NCI-H358 eGFP-delta133p53alpha fluorescence, 24 h; activation: active compounds read high. The essentials:
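NCI-H358 cells pre-induced 24 h with 10 ng/ml doxycycline for eGFP-delta133p53alpha, plated dox-free and exposed 24 h at 37C to titrated compounds. Fixed, Hoechst-stained; gated GFP peak intensity by laser scanning cytometry, normalized to DMSO (0%) and 57.5 uM 5-azacytidine (100%).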
Background: In qHTS, concentration-response curves come from the screen itself.

Assay [2] has as its target Aldehyde dehydrogenase, mitochondrial (Homo sapiens) (UniProt P05091). Description: qHTS for Inhibitors of the Aldehyde Dehydrogenase Family (ALDH2) Primary screen (AID 2061308).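 Note: plate controls were vehicle for no effect and reference inhibitor for full effect; nearly all actives have a fitted effect of over 55% in size.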
The target in assay [3] is Retinaldehyde dehydrogenase 3 (Homo sapiens) (UniProt P47895). Briefly: qHTS for Inhibitors of the Aldehyde Dehydrogenase Family (ALDH1A3) Primary screen (AID 2061315).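 Note: plate controls were DMSO vehicle for no effect and reference inhibitor for full effect.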
Assay [4] in a line: BET inhibitor-based combinations targeting novel dependencies in MECOM-rearranged (r) AML: SET-2 cell line (AID 2202231).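 For viability: plate controls were DMSO treated cells for no effect and wells without cells for full effect.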 Note: nearly all actives have a fitted effect of over 35% in size. Note: potency is the fitted concentration of half-maximal effect. To be noted: SET-2 AML cells viability, CellTiter-Glo luminescence, 48 h; viability: active compounds read low, concentration not given here. An outline of the steps:
(§1)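 500 cells/well; 11-pt dose curve; 48 h, standard incubator; CellTiter-Glo luminescence after 15 min RT; DMSO/empty-well normalization; AUC plus Z-AUC (mean-centered within each line).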

Assay [5] can be described thus: BET inhibitor-based combinations targeting novel dependencies in MECOM-rearranged (r) AML: MV-4-11 cell line (AID 2202233).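 For viability, % of control: plate controls were DMSO for no effect and blank wells for full effect.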 Note: nearly all actives have a fitted effect of over 45% in size. Note: potency is the fitted concentration of half-maximal effect. An outline of the steps: (§2)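 Cells were plated at 500 per well and exposed to each drug across an 11-point dose range for 48 hr at standard incubator conditions. Viability was read by CellTiter-Glo luminescence, and activity was expressed as AUC and per-cell-line Z-transformed AUC.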

The nature of assay [6]: BET inhibitor-based combinations targeting novel dependencies in MECOM-rearranged (r) AML: HNT-34 cell line (AID 2202234).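 For viability (% of control): plate controls were vehicle wells for no effect and cell-free wells for full effect.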 Note: nearly all actives have a fitted effect of over 35% in size. Note: potency is the fitted concentration of half-maximal effect. An outline of the steps: as §2
Assay [7] can be described thus: BET inhibitor-based combinations targeting novel dependencies in MECOM-rearranged (r) AML: UCSD-AML1 cell line (AID 2202235).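 For viability (% of control): series mostly up to about 46 µM; plate controls were DMSO vehicle wells for no effect and blank wells for full effect.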 Note: nearly all actives have a fitted effect of over 40% in size. Note: potency is the fitted concentration of half-maximal effect. An outline of the steps: as §2
Assay [8] is described as follows: BET inhibitor-based combinations targeting novel dependencies in MECOM-rearranged (r) AML: AML-191 cell line (AID 2202236; note: nearly all actives have a fitted effect of over 35% in size; note: potency is the fitted concentration of half-maximal effect;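 for viability (% of control): plate controls were vehicle wells for no effect and wells without cells for full effect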). The essentials:
as §1

Assay [9] can be described thus: BET inhibitor-based combinations targeting novel dependencies in MECOM-rearranged (r) AML: AML-194 cell line (AID 2202237; note: nearly all actives have a fitted effect of over 40% in size; note: potency is the fitted concentration of half-maximal effect;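 for viability (% of control): plate controls were vehicle wells for no effect and wells without cells for full effect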). An outline of the steps:
as §1

Assay [10] can be described thus: BET inhibitor-based combinations targeting novel dependencies in MECOM-rearranged (r) AML: OCI-AML3 cell line (AID 2202232). Note: potency is the fitted concentration of half-maximal effect; nearly all actives have a fitted effect of over 35% in size. To be noted: Potency: OCI-AML3 viability. The essentials: as §1

Chain of Cellular tumor antigen p53 (Homo sapiens) (P04637 whole entry, looked up): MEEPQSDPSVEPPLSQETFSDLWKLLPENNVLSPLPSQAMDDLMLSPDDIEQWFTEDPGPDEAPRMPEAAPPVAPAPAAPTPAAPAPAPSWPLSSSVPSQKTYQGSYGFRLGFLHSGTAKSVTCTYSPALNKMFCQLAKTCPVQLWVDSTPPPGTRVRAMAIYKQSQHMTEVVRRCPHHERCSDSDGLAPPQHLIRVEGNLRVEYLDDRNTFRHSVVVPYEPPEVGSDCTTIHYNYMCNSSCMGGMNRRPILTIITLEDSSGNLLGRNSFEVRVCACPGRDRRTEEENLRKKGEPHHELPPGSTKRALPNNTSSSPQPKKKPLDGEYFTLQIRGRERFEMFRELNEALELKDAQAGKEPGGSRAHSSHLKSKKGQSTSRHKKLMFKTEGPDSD

A word on the viability: it is a read-out of living cells in per cent, often relative to untreated cells. With `COc1ccc(-c2cnc3c(-c4cccc5ncccc45)cnn3c2)cc1`, the activation in [1] is 16.1%. The Potency entry in assay [2], in [3], in assay [6], in [7], in [8] and in [9] was “inactive” in each case. Also, the viability in assay [4] was 119%. Further, the Potency in assay [5] was 7.42 µM (active).

Take `CC(C)n1nc(-c2ccc3oc(N)nc3c2)c2c(N)ncnc21`: the activation in [1] is 5.06% and 13.4%. For the same compound, the Potency result in [2] and in assay [3] was “inactive” throughout. Moreover, the Potency in assay [4] is 0.148 µM (active); in assay [5], 0.0372 µM (active); in assay [6] it was 0.0235 µM (active); in assay [7], 0.0118 µM (active).

As for `Cc1cc(Nc2cc(CN3CCOCC3)c3nc(C)c(Cc4ccc(Cl)cc4F)n3n2)n[nH]1`, the Potency in [1] was 27.3 µM (active); in assay [4], 2.63 µM (active); in assay [5] it was 0.235 µM (active); in assay [6], 2.35 µM (active); in [7], 2.35 µM (active); in assay [8], 0.742 µM (active). Besides, in [9], the Potency is 1.48 µM (active). Besides, the Potency result in assay [2] and in assay [3] was “inactive” throughout.

In the case of `Cc1cn(CCN2CCN(c3ccccc3-c3cc(C#N)cc(C(=O)NCCCN4CCCC4)c3)CC2)c2ccccc12`, in assay [1], the activation was 15.8%. Moreover, the Potency entry in assay [2] and in [3] was “inactive” throughout. Further, the Potency is 23.5 µM (active) in [4]; 20.9 µM (active) in assay [5]; 18.6 µM (active) in assay [6]; 18.6 µM (active) in [8]; 18.6 µM (active) in [9].

As for `Cc1c(C(=O)N2CCOc3ccc(-c4ccc(N)nc4)cc3C2)ccc(S(C)(=O)=O)c1F`, the Potency was 26.9 µM (active) in assay [1]; 13.2 µM (active) in assay [4]; 6.61 µM (active) in assay [5]; 2.95 µM (active) in assay [6]; 0.742 µM (active) in assay [7]; 1.86 µM (active) in assay [8]. The Potency result in assay [2] and in assay [3] was “inactive” each time.

Take `N#CN1CCC[C@@H](n2nc(-c3ccc(Oc4ccc(F)cc4F)cc3)c(C(N)=O)c2N)C1`: the activation in assay [1] was -16.1%. Further, the Potency entry in assay [2], in [3] and in assay [9] was “inactive” throughout. Moreover, the viability in [4] is 107%. Besides, in assay [10], the Potency was 10.5 µM (active).

Turning to `Cn1nccc1Nc1nccc(-c2ccn([C@H](CO)c3ccc(Cl)c(F)c3)c(=O)c2)n1`, in [1], the activation is -22.3%. Also, the Potency entry in assay [2] and in assay [3] was “inactive” throughout. Further, in assay [4], the viability was 72.4%. The Potency in assay [5] and in assay [7] was 16.6 µM (active) in each case.

`CCN1CCN(Cc2ccc(NC(=O)c3ccc(C)c(NC(=O)c4cncc(-c5cccs5)c4)c3)cc2C(F)(F)F)CC1`: the Potency in assay [1] was 26.9 µM (active); in assay [4] it was 5.9 µM (active); in [5] it was 0.118 µM (active); in assay [6], 0.0148 µM (active); in assay [7] it was 1.05 µM (active); in assay [8] it was 1.05 µM (active). Besides, the Potency in assay [9] was 1.18 µM (active). Moreover, the Potency entry in [2] and in [3] was “inactive” throughout.

Turning to `CC(C)NC(=O)N1CC[C@H](N=C2Nc3cc(F)ccc3N(CC(F)F)c3ccc(Cl)cc32)C1`, in assay [1], the activation is 4.33%. The Potency result in [2] and in assay [3] was “inactive” each time. Besides, in assay [4], the viability is 109%. Further, the viability, % of control in assay [5] is 94.7% [at 8.46 µM]. Also, the figures for the viability (% of control) in [6], in assay [7] and in [8] were 99.5% [at 8.46 µM], 104% [at 8.46 µM] and 98.9% [at 8.46 µM], respectively.

As for `Cc1cncc2cccc(S(=O)(=O)N3CCCN(C(=O)CN)C[C@@H]3C)c12`, in assay [1], the activation was -16.4% and -8.59%. The Potency result in assay [2] and in [3] was “inactive” in each case. Besides, the viability in assay [4] was 91.2%. Also, the Potency in assay [7] is 4.17 µM (active).

Turning to `O=C(O)CCCc1c[nH]c2ccccc12`, the activation in assay [1] is -8.68% and -9%. The Potency entry in assay [2], in assay [3], in [6], in assay [8] and in [9] was “inactive” throughout. The viability in assay [4] is 116%.

As for `COc1ccc(C2(C#N)CCC(C(=O)O)CC2)cc1OC1CCCC1` (stereo unspecified), in [1], the activation was -6.96% and -15.7%. Also, the Potency result in assay [2], in assay [3], in assay [6], in assay [7], in [8] and in assay [9] was “inactive” throughout. In assay [4], the viability was 119%.

`N#CC1(c2cccc(C(=O)Nc3cc(Oc4ccc5nc(NC(=O)C6CC6)sc5n4)ccc3F)c2Cl)CC1`: the activation in [1] is 23.6%. Also, the Potency result in assay [2], in assay [3], in [7] and in assay [9] was “inactive” each time. Further, in assay [4], the viability is 82.7%.

As for `Cn1cnc2c(F)c(Nc3ccc(Br)cc3F)c(C(=O)NOCCO)cc21`, the activation in assay [1] was 64.2% and -20.5%. Further, the Potency result in [2] and in assay [3] was “inactive” each time. Besides, the viability in assay [4] is 26.2%. For the same compound, the Potency in assay [6] is 0.0235 µM (active).

As to `O=C(C1CC1)N1CC[C@@H](Cc2n[nH]c(=O)n2-c2ccc(-c3ccc4occc4c3)cc2)C1`, in assay [1], the activation is -2.33% and -15.1%. Further, the Potency entry in [2], in assay [3], in assay [7], in assay [8] and in [9] was “inactive” each time. In assay [4], the viability was 95.8%.

Regarding `Cc1c(C)n(Cc2ccc(-c3ccccc3C(=O)O)cc2)c2ccc(C(=O)N[C@@H](C)c3ccc([N+](=O)[O-])cc3)cc12`, the activation in [1] was 21.3% and -1.79%. Also, the Potency entry in assay [2], in [3], in assay [6], in assay [7], in [8] and in assay [9] was “inactive” each time. In addition, the viability in [4] was 111%.

As to `O=C1CCCC2=C1C(c1[nH]ncc1Cl)N=C(Nc1nc3ccccc3o1)N2` (stereo unspecified), in assay [1], the activation was -17.4% and 19.7%. The Potency result in assay [2], in assay [3] and in [9] was “inactive” each time. Moreover, in assay [4], the viability was 78.9%. Further, the Potency is 10.5 µM (active) in assay [5] and 16.6 µM (active) in [8].

On to `CCCOc1ccn2c(C(C)=O)cc(-c3ccccc3S(C)(=O)=O)c2c1`, for which, in assay [1], the activation was -0.333%. Further, the Potency result in assay [2], in assay [3], in assay [7] and in assay [9] was “inactive” in each case. For the same compound, in assay [4], the viability was 93%. Besides, the Potency in [5] and in assay [8] was 18.6 µM (active) each time.

The values above are taken from PubChem BioAssay (NCATS).
